{"source": "PubChem BioAssay AID651711", "about": "(Broad Institute, 2012)", "note": "Screen size: about 350,000 compounds; about 180 (0.051%) were called active. The sample holds actives, similar compounds and a random draw of the others, so the mix is not that of the screen.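 Rule for the calls: active = mean replicate inhibition above about 25%, with every replicate also reaching it (limit read from the data, passing the limit was not always enough); inconclusive = only one of those two criteria met; inactive = neither criterion met.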", "data": [{"target": "Protein disulfide-isomerase A6 (Homo sapiens) (UniProt Q15084)", "sequence (Q15084 whole entry, looked up)": "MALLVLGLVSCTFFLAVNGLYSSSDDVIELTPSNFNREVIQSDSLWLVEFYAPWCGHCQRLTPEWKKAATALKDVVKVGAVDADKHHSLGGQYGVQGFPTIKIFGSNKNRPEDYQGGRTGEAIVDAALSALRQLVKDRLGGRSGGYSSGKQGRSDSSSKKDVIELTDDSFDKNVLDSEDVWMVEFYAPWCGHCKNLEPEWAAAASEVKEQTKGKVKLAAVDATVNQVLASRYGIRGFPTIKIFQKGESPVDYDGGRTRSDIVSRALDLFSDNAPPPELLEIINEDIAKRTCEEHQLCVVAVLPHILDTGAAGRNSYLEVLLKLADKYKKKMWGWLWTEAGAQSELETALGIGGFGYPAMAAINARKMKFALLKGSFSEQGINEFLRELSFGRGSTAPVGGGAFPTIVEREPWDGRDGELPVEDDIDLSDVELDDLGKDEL", "assay": "inhibitors of ERp5-driven insulin aggregation, primary screen, biochemical, turbidity, absorbance 650 nm, single point (AID 651711)", "settings": "90 min, at 9.99 µM, active compounds read high", "values": [{"smiles": "COCC#Cc1cnc2c(c1)C(=O)N([C@H](C)CO)C[C@H](C)[C@H](CN(C)C(=O)CCN1CCCCC1)O2", "inhibition": "-2% (inactive)"}, {"smiles": "CNC(=O)C[C@@H]1CC[C@@H]2[C@@H](COc3ccc(NC(=O)Nc4ccccc4OC)cc3C(=O)N2C)O1", "inhibition": "5.92% (inactive)"}, {"smiles": "O=C(c1ccncc1)N1C[C@H]2[C@@H](c3ccccc31)[C@H](CO)N2Cc1ccc(F)cc1", "inhibition": "-3.32% (inactive)"}, {"smiles": "COc1ccc(CCN2C(=O)[C@@]3(Cc4ccccc42)c2ccccc2C(=O)N(Cc2ccccc2C(F)(F)F)[C@H]3c2ccc(CO)cc2)cc1", "inhibition": "4.71% (inactive)"}, {"smiles": "Cc1cccc(-c2ccc([C@@H]3[C@H](CO)N4CCCCN(Cc5ccncc5)C[C@@H]34)cc2)c1", "inhibition": "10.1% (inactive)"}, {"smiles": "O=S(=O)(c1ccccc1)N1CC[C@@H]2[C@@H](CO)Nc3ccc(C#Cc4cccc(F)c4)cc3[C@@H]21", "inhibition": "-0.006% (inactive)"}, {"smiles": "CC(C)NC(=O)Nc1ccc2c(c1)C(=O)N([C@H](C)CO)C[C@@H](C)[C@@H](CN(C)Cc1ccncc1)O2", "inhibition": "-5.48% (inactive)"}, {"smiles": "C[C@@H]1CN([C@@H](C)CO)S(=O)(=O)c2ccc(C#CC(C)(C)O)cc2O[C@H]1CN(C)C(=O)CN(C)C", "inhibition": "-0.244% (inactive)"}, {"smiles": "CO[C@@H]1CN(C)C(=O)c2cc(NC(=O)Nc3cccc(F)c3)ccc2OC[C@H](C)N(C)C[C@@H]1C", "inhibition": "2.15% (inactive)"}, {"smiles": "CO[C@@H]1CN(C)C(=O)c2cc(NC(=O)c3ccccc3F)ccc2OC[C@@H](C)N(CC2CC2)C[C@H]1C", "inhibition": "-2.62% (inactive)"}, {"smiles": "O=C(C[C@@H]1CC[C@H](NC(=O)NC2CCCCC2)[C@H](CO)O1)NCc1ccc(F)cc1", "inhibition": "-0.201% (inactive)"}, {"smiles": "COc1ccc2c3c(n(C)c2c1)[C@H](CO)N(Cc1ccc(F)cc1)CC31CCN(C)CC1", "inhibition": "-1.69% (inactive)"}, {"smiles": "CC(C)NC(=O)N(C)C[C@H]1OCCCC[C@@H](C)Oc2ccc(NS(C)(=O)=O)cc2C(=O)N([C@H](C)CO)C[C@H]1C", "inhibition": "-1.99% (inactive)"}, {"smiles": "CCCNC(=O)N1C[C@H](C)[C@@H](OC)CN(C)C(=O)c2ccc(NC(=O)CC)cc2OC[C@@H]1C", "inhibition": "7.86% (inactive)"}, {"smiles": "N#C[C@@H]1[C@H](c2ccccc2-c2ccccc2F)[C@@H](CO)N1C(=O)c1ccccn1", "inhibition": "-2.07% (inactive)"}, {"smiles": "COc1ccc(S(=O)(=O)Nc2ccc3c(c2)C(=O)N([C@@H](C)CO)C[C@H](C)[C@H](CN(C)Cc2ccc(C(=O)O)cc2)O3)cc1", "inhibition": "4.86% (inactive)"}, {"smiles": "O=C(Nc1ccccc1)N1CC(=O)N2[C@@H](CO)[C@H](c3ccc(C#CC4CCCC4)cc3)[C@@H]2C1", "inhibition": "1.6% (inactive)"}, {"smiles": "COc1ccc(S(=O)(=O)N(C)C[C@H]2Oc3ccc(NC(=O)C4CC4)cc3CC(=O)N([C@@H](C)CO)C[C@@H]2C)cc1", "inhibition": "2.88% (inactive)"}, {"smiles": "Cc1ccc(S(=O)(=O)NCC[C@@H]2CC[C@H](NC(=O)CC3CC3)[C@H](CO)O2)cc1", "inhibition": "-0.231% (inactive)"}, {"smiles": "C[C@@H]1CN([C@H](C)CO)C(=O)Cc2cc(NC(=O)Nc3cccc4ccccc34)ccc2O[C@@H]1CN(C)Cc1ccc(C(=O)O)cc1", "inhibition": "2.16% (inactive)"}, {"smiles": "CC(=O)Nc1ccc2c(c1)C(=O)N(C)[C@H]1CC[C@@H](CC(=O)NCC3CC3)O[C@H]1CO2", "inhibition": "39.3% (active)"}, {"smiles": "COc1ccc2c3c(n(C)c2c1)[C@@H](CO)N(CC1CC1)CC31CN(C(=O)c2cccc(F)c2)C1", "inhibition": "-2.91% (inactive)"}, {"smiles": "C[C@@H]1CN([C@H](C)CO)C(=O)Cc2cc(NC(=O)CCN3CCOCC3)ccc2O[C@H]1CN(C)CC1CC1", "inhibition": "-3.37% (inactive)"}, {"smiles": "N#C[C@@H]1[C@H](c2ccccc2-c2ccc(F)cc2)[C@@H](CO)N1c1ncc(-c2ccccc2)s1", "inhibition": "3.09% (inactive)"}, {"smiles": "CCC(=O)N(C)C[C@@H]1Oc2cc(C#CC(C)(C)O)ccc2S(=O)(=O)N([C@@H](C)CO)C[C@@H]1C", "inhibition": "-4% (inactive)"}, {"smiles": "COCC#Cc1ccc([C@@H]2[C@@H](CO)N3C(=O)CN(C(=O)C4CCCC4)C[C@@H]23)cc1", "inhibition": "0.681% (inactive)"}, {"smiles": "COc1ccc(C#Cc2ccc([C@@H]3[C@@H](CO)N4C(=O)CN(C(=O)c5ccc(F)cc5)C[C@@H]34)cc2)cc1", "inhibition": "6.45% (inactive)"}, {"smiles": "C[C@@H]1CN([C@@H](C)CO)C(=O)Cc2cc(NC(=O)C3CCCCC3)ccc2O[C@@H]1CN(C)Cc1ccc(C(=O)Nc2ccccc2N)cc1", "inhibition": "-3.91% (inactive)"}, {"smiles": "COCC(=O)Nc1ccc2c(c1)[C@@H]1C[C@H](CC(=O)NCc3ccc(-c4ccccc4)cc3)O[C@H](CO)[C@@H]1O2", "inhibition": "-0.847% (inactive)"}, {"smiles": "CN(C)C(=O)[C@@H]1[C@@H](CO)[C@@H]2Cn3c(ccc(-c4ccncc4)c3=O)[C@H]1N2C(=O)NC1CCCC1", "inhibition": "-2.64% (inactive)"}, {"smiles": "Cc1ccc(S(=O)(=O)N(C)C[C@@H]2Oc3ccc(NC(=O)c4ccncc4)cc3CC(=O)N([C@H](C)CO)C[C@H]2C)cc1", "inhibition": "-4.73% (inactive)"}, {"smiles": "CC(=O)c1c(C)[nH]c(C(=O)COC(=O)c2cccs2)c1C", "inhibition": "14.1% (inactive)"}, {"smiles": "COc1ccc(NC(=O)N(C)C[C@@H]2Oc3ccc(NS(=O)(=O)c4ccc(OC)cc4)cc3CC(=O)N([C@H](C)CO)C[C@H]2C)cc1", "inhibition": "8.49% (inactive)"}, {"smiles": "C[C@@H]1CN([C@H](C)CO)C(=O)c2cc(NC(=O)c3ccncc3)ccc2O[C@@H](C)CCCCO[C@@H]1CN(C)CC1CC1", "inhibition": "3.17% (inactive)"}, {"smiles": "COCC(=O)N[C@@H]1C[C@@H]2O[C@@H](CO)CC[C@@H]2O[C@@H]1CCc1ccc(-c2ccccc2)cc1", "inhibition": "-0.551% (inactive)"}, {"smiles": "CNC[C@H]1Oc2ccc(NS(=O)(=O)c3cn(C)cn3)cc2C(=O)N([C@@H](C)CO)C[C@@H]1C", "inhibition": "-3.85% (inactive)"}, {"smiles": "C[C@H](NC(=O)[C@H]1N[C@H]2c3ccc(-c4ccc(C(=O)N(C)C)cc4)c(=O)n3C[C@H]2[C@@H]1CO)c1ccccc1", "inhibition": "-1.53% (inactive)"}, {"smiles": "CN1C(=O)c2cc(NC(=O)C3CCOCC3)ccc2OC[C@H]2O[C@@H](CC(=O)NCC3CCCCC3)CC[C@@H]21", "inhibition": "-1.95% (inactive)"}, {"smiles": "C[C@H]1CN([C@@H](C)CO)C(=O)c2cccc(NC(=O)Nc3ccc(F)cc3)c2O[C@@H]1CN(C)C(=O)Nc1ccc2c(c1)OCO2", "inhibition": "4.97% (inactive)"}, {"smiles": "C/C=C/c1ccccc1[C@H]1[C@@H](C#N)N(C(C)=O)[C@@H]1CO", "inhibition": "0.399% (inactive)"}, {"smiles": "O=C(Cc1cccnc1)N1CC(=O)N2[C@@H](CO)[C@H](c3ccc(C#CC4CC4)cc3)[C@@H]2C1", "inhibition": "1.76% (inactive)"}, {"smiles": "O=C(N[C@@H]1CC[C@H](CCn2cc(-c3ccccc3)nn2)O[C@H]1CO)c1cnccn1", "inhibition": "19.2% (inactive)"}, {"smiles": "C[C@@H]1CN([C@@H](C)CO)C(=O)c2cc(NC(=O)Nc3ccccc3)ccc2O[C@H]1CN(C)C(=O)Nc1ccc(F)cc1", "inhibition": "4.96% (inactive)"}, {"smiles": "CC(C)NC(=O)N[C@H]1CC[C@H](CC(=O)N2CCCCC2)O[C@@H]1CO", "inhibition": "3.34% (inactive)"}, {"smiles": "CN1C(=O)c2cc(NC(=O)c3cnccn3)ccc2OC[C@H]2O[C@@H](CC(=O)NCC3CCCCC3)CC[C@@H]21", "inhibition": "-4.79% (inactive)"}, {"smiles": "COc1ccc(NC(=O)Nc2cccc3c2O[C@@H](CN(C)C(=O)NC(C)C)[C@H](C)CN([C@H](C)CO)C3=O)cc1", "inhibition": "1.64% (inactive)"}, {"smiles": "C[C@@H]1CN([C@@H](C)CO)C(=O)c2cc(NS(=O)(=O)c3ccccc3)ccc2O[C@@H]1CN(C)Cc1ccc(C(=O)O)cc1", "inhibition": "-2.81% (inactive)"}, {"smiles": "C[C@@H]1CN([C@@H](C)CO)C(=O)Cc2cc(NS(=O)(=O)c3cccs3)ccc2O[C@H]1CN(C)S(=O)(=O)c1ccc(F)cc1", "inhibition": "18.7% (inactive)"}, {"smiles": "COc1ccc2c3c([nH]c2c1)[C@@H](CO)N(Cc1ccccc1F)CC31CN(C(=O)C2CC2)C1", "inhibition": "5.63% (inactive)"}, {"smiles": "CC(C)NC(=O)N1[C@H](C#N)[C@H](c2ccc(C#CC3CCCCC3)cc2)[C@H]1CO", "inhibition": "-0.752% (inactive)"}, {"smiles": "C[C@@H]1CN([C@H](C)CO)C(=O)Cc2cc(NC(=O)Nc3cccc4ccccc34)ccc2O[C@@H]1CN(C)Cc1ccc(C(F)(F)F)cc1", "inhibition": "60% (active)"}, {"smiles": "O=C(Cc1ccccn1)NCC[C@H]1CC[C@H](NC(=O)Nc2ccc(F)cc2)[C@@H](CO)O1", "inhibition": "-0.166% (inactive)"}, {"smiles": "C[C@H](CO)N1C[C@H](C)[C@@H](CN(C)CC2CC2)OCCCC[C@H](C)Oc2ccc(NC(=O)Nc3ccccc3)cc2C1=O", "inhibition": "2.55% (inactive)"}, {"smiles": "Cc1cccc(-c2ccccc2[C@@H]2[C@H](C#N)N(c3ncc(-c4ccccc4)s3)[C@H]2CO)c1", "inhibition": "5.5% (inactive)"}, {"smiles": "CO[C@@H]1CN(C)C(=O)c2ccc(NC(=O)NC(C)C)cc2OC[C@@H](C)N(Cc2ccc(-c3ccccn3)cc2)C[C@H]1C", "inhibition": "-3.96% (inactive)"}, {"smiles": "O=C(CN1CCOCC1)N[C@@H]1CC[C@@H](CCNC(=O)C2CCCCC2)O[C@@H]1CO", "inhibition": "0.632% (inactive)"}, {"smiles": "COc1ccccc1C#Cc1cnc2c(c1)C(=O)N([C@@H](C)CO)C[C@@H](C)[C@@H](CN(C)C(=O)CN(C)C)O2", "inhibition": "-1.98% (inactive)"}, {"smiles": "C[C@@H]1CN([C@@H](C)CO)C(=O)c2cc(NC(=O)CCCN(C)C)ccc2O[C@@H](C)CCCCO[C@@H]1CN(C)S(=O)(=O)c1ccc(Cl)cc1", "inhibition": "0.282% (inactive)"}, {"smiles": "COc1ccccc1S(=O)(=O)N1C[C@@H](O)COC[C@H]2O[C@H](CC(=O)O)CC[C@@H]21", "inhibition": "-5.9% (inactive)"}, {"smiles": "Cc1noc(C)c1S(=O)(=O)N(C)C[C@H]1Oc2ccc(NC(=O)Nc3cccc4ccccc34)cc2CC(=O)N([C@@H](C)CO)C[C@H]1C", "inhibition": "-5.17% (inactive)"}, {"smiles": "CO[C@H]1CN(C)C(=O)c2ccc(NC(=O)CC(F)(F)F)cc2OC[C@H](C)N(C(=O)C2CC2)C[C@H]1C", "inhibition": "3.96% (inactive)"}]}]}
